# Screens: PubChem BioAssay, National Center for Advancing Translational Sciences (NCATS)
# Pf growth 96h – Primary qHTS for delayed death inhibitors of the malarial parasite plastid, 96 hour incubation. P. falciparum luciferase reporter growth, 96 h. Potency, µM (doses to about 28.7 µM), actives largely listed as inhibitors. 6.9% of 320,000 active. AID 504834, 2011
#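 Erythrocytes infected with luciferase-expressing P. falciparum were dispensed at 2% hematocrit and 0.05% parasitemia (final), then incubated with compounds 96 hours at 37 C in 5% CO2. Luminescence after detection reagent addition reported growth.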
# Pf growth 48h – Primary qHTS for delayed death inhibitors of the malarial parasite plastid, 48 hour incubation; 5.9% of 310,000 active; Potency, µM (highest dose often 28.7 µM), hits mostly inhibitors; P. falciparum luciferase growth in erythrocytes, 48 h
#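 A one-generation exposure of luciferase-tagged malaria parasites in RPMI 1640/Albumax erythrocyte culture, 37 C and 5% CO2. Inhibition is inferred from decreased luminescence after adding detection reagent.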
# LmPK inh – qHTS Assay for Inhibitors of Leishmania Mexicana Pyruvate Kinase (LmPK) | Q27686 | purified LmPK, Kinase-Glo ATP luminescence, 1 h | Potency, µM (series often up to 57.5 µM), actives largely listed as inhibitors | 0.37% of 290,000 active | AID 1721, 2009
# Target sequence (Q27686 whole entry, looked up): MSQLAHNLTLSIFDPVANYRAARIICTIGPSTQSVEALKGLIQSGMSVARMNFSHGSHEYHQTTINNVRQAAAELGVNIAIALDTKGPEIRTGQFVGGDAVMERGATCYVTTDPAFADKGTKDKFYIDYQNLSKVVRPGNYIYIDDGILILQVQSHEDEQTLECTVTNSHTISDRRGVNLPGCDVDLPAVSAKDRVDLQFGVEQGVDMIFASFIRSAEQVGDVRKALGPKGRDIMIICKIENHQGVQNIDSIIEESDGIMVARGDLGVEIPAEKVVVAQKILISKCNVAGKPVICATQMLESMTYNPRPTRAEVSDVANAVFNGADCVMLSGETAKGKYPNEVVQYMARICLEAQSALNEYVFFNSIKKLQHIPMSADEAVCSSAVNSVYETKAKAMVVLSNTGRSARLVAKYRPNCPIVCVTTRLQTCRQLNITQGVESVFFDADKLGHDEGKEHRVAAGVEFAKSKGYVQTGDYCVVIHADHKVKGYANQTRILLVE
#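 qHTS format; LmPK 0.1 nM; substrates PEP 0.5 mM and ADP 0.1 mM. One-hour room-temperature incubation, then coupled luciferase luminescence; 0.5 nM enzyme wells mark activation.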
# Cycloheximide cs – Cycloheximide Counterscreen for Small Molecule Inhibitors of Shiga Toxin. AID 2314, 2010. max response, %. 12% of 300,000 active. cell reporter, cycloheximide protein synthesis inhibition counterscreen; in the data active = max response mostly above about 13%, no sharp cut-off; inactive = mostly below about 14%; also: read at 38.3 µM for the half of the compounds with a filed dose
# Shiga inhibitor – A qHTS for Small Molecule Inhibitors of Shiga Toxin; Vero cells, Shiga toxin protein synthesis inhibition reporter; inhibition, % at 38.7 µM; 9.2% of 290,000 active; AID 2315, 2010; in the data active = inhibition mostly above about 28%, no sharp cut-off; inactive = mostly below about 43%
# Hits are given with their value; i = inactive; ? = inconclusive; nt = no result shown; [ ] = dose if it differs, or a comment. Shown are actives, neighbours in structure and some others; about 22% of the full set was active somewhere. Unless noted, calls follow the shape of the dose curve; as a rule, active = well fitted inhibition curve with a large enough effect; inconclusive = small, poorly fitted or top-dose-only effect, or another doubt; inactive = no such curve, though single readings can be large or run the other way.
SMILES,Pf growth 96h,Pf growth 48h,LmPK inh,Cycloheximide cs,Shiga inhibitor
O=S(Cc1ccccc1)CC(O)(c1ccccc1)c1ccccc1 (configuration not stated),i,i,i,i,i
CC(C)CCn1cnc2c1c(=O)n(C)c(=O)n2C,i,i,i,i,i
Nc1ccccc1C(=O)Nc1nccs1,i,i,i,44.7,61.7
COc1cc([N+](=O)[O-])ccc1NC(=O)N1CCCCCC1,i,?,i,i,i
COc1ccc(-c2nc(C(=O)N3CCN(C)CC3)sc2-c2ccc(OC)cc2)cc1,nt,nt,nt,i,i
COc1cc(C(=O)NCC(=O)N/N=C/c2ccc(-c3cccc([N+](=O)[O-])c3)o2)cc(OC)c1OC,i,i,i,i,i
CCCCN(C(=O)c1ccc(OC)c([N+](=O)[O-])c1)c1c(N)n(CCC)c(=O)[nH]c1=O,i,i,i,i,i
CCCNC(=O)Cn1cnc2sc(C(=O)N3CCC4(CC3)OCCO4)c(C)c2c1=O,i,i,i,i,i
O=C(CN1CCN(C(=O)C2CCN(C(=O)/C=C/c3ccccc3)CC2)CC1)Nc1ccccc1Cl,?,i,nt,nt,nt
CCN(CC)c1ccc(N=Cc2c(O)n(CCc3ccc(OC)c(OC)c3)c(=O)[nH]c2=O)cc1,10.4µM,7.38µM,i,i,i
CC(=O)C1=C(O)C(=O)N(c2cccc(Br)c2)C1c1ccccc1Cl (configuration not stated),?,i,i,i,i
CCOc1ccc(N=Nc2c(C)noc2C)cc1,?,i,i,28,i
O=C(Nc1nccs1)C(Br)C(Br)c1ccccc1 (configuration not stated),i,i,i,33.7,68.6
CCOc1ccc(/C=N/N2CCN(Cc3ccccc3)CC2)cc1,0.738µM,i,i,i,i
C/C=C/c1ccc(OCCOCCOc2cccc3cccnc23)c(OC)c1,i,?,i,i,i
CCn1c(COc2cccc(C)c2C)nnc1SCC(=O)N1CCN(c2ccc(OC)cc2)CC1,9.3µM,?,i,i,i
Cn1nnc(NCc2cc(Br)ccc2OCc2ccccc2F)n1,i,?,i,i,i
c1cncc(CNCc2ccco2)c1,i,i,i,i,i
COc1ccc(-c2nc3oc4cc(OC)ccc4c(=O)c3c(=O)n2Cc2ccco2)cc1,i[5.75 µM],?,i,i,i
Cc1cc(NC(=O)c2cccs2)ncc1NC(=O)C(C)(C)C,i,i,i,32,nt
Cc1ccc(C)c(NC(=S)NCCN(C2CCCCC2)C2CCCC2)c1,?,10µM,i,i,i
Cc1ccc([N+](=O)[O-])cc1NC(=S)NCCc1ccccc1,13µM,i,i,i,i
CC(=O)Nc1ccc(C2=NN(c3ccccc3)C(c3cccs3)C2)cc1 (configuration not stated),?,?,i,70.3,87.9
Cc1cc(O)c(C(C)C)cc1NC(=O)Nc1cccc2ccccc12,?,10µM,i,i,i
C=CCn1c(C)csc1=Nc1ccc(C(=O)O)cc1,i,i,i,i,i
SMILES,Pf growth 96h,Pf growth 48h,LmPK inh,Cycloheximide cs,Shiga inhibitor
COc1ccc(-n2c(N)c(-c3nc4ccccc4n3C)sc2=S)cc1,i,0.93µM,i,i,i
Cc1cccc(N2CC(C(=O)Nc3ccc4c(c3)OCCO4)CC2=O)c1C (configuration not stated),i,i,i,i,71
O=C(C1CC(=O)N(c2ccccc2)C1)N1CCN(c2ccccc2)CC1 (configuration not stated),i,i,i,i,i
COc1ccc(C(=O)CN2Cc3ccccc3C2=N)cc1,i,i,i,30,88
Cc1c(O)ccc(C(=O)COc2ccccc2F)c1O,?,i,i,30,86
Cc1oc(-c2ccccc2)cc1C(=O)Nc1cccc2ccccc12,i,i,i,16.3,i
Cc1cc(-n2c(C)cc(C(=O)COc3ccc([N+](=O)[O-])cc3)c2C)no1,?,?,i,i,i
COc1ccc(-n2nc(C(=O)Nc3ccc4c(c3)OCO4)c3ccccc3c2=O)cc1,i,10µM,i,i,i
CCC(C)NS(=O)(=O)c1ccc(S(=O)(=O)Nc2cc3c(cc2C(C)=O)OCO3)cc1 (configuration not stated),9.3µM,i,i,i,i
Cc1cccnc1NC(=O)c1nn(C)c2c1CS(=O)(=O)c1ccccc1-2,i,i,i,i,i
O=C(O)c1cc(-c2cccc3ccccc23)nc2ccccc12,i,i,i,i,i
COc1cc2c(cc1NC(=O)c1cccc(F)c1)CCCC2,i,i,i,36,67
Cc1cc(/C=N/Nc2nc(N3CCOCC3)nc(N3CCOCC3)n2)c(C)n1-c1ccccc1,i,9.3µM,i[11.5 µM],i,i
CC(C)Cc1ccccc1S(N)(=O)=O,i,i,i,i,i
COc1ccc(CNC(=O)C(c2ccc(C)o2)N(C(=O)c2csnn2)c2ccc(C(C)C)cc2)cc1 (configuration not stated),i,?,i,i,i
COc1cc(NC(=O)c2ccco2)ccc1NC(=O)c1ccccc1Cl,nt,i,i,13,i
C[C@@H]1CC=C[C@H]2[C@H]1C(=O)N(Cc1ccccc1)[C@H]2c1cccc([N+](=O)[O-])c1,?,?,i,i,i
CC(C)(C)NS(=O)(=O)c1cnc(Cl)c(Cl)c1,i,i,i,i,i
CCOC(=O)c1sc2nccc(OC)c2c1N=CN(C)C,i,i,i,i,i
COC(=O)c1ccc(CSc2nc3ccccc3c(=O)n2-c2ccc(OC)c(OC)c2)o1,nt,8.28µM,i,i,i
Cc1ccc(S(=O)(=O)Oc2ccc(/C=C3/N=C(c4ccccc4)OC3=O)cc2)cc1,i,i,i,i,i
CC(Oc1ccccc1F)C(=O)NNC(=O)c1ccc(F)c(S(=O)(=O)N2CCOCC2)c1 (configuration not stated),i,i,i,i,i
CCOc1ccccc1N1CCN(C(=O)c2ccc3[nH]c4c(c3c2)CCCC4)CC1,?,i,i,i,i
Cc1cc(NC(=O)c2ccccc2)n(-c2nc3ccccc3[nH]2)n1,?,i,i,i,i
CCOC(=O)C1CCCN(c2c(C(=O)c3ccc(C)cc3)cnc3ccc(OCC)cc23)C1 (configuration not stated),nt,nt,nt,i,i
CCCCC[C@]12Cc3ccccc3C(O1)C1=C(CC(C)(C)CC1=O)O2,?,i[5.75 µM],i[11.5 µM],i,i
COc1ccc(NC(=O)COc2ccccc2C)cc1S(=O)(=O)N1CCCCC1,?,i,nt,nt,nt
O=C(NCCc1cccc(C(F)(F)F)c1)C1CCC(=O)N(CCc2cccc(F)c2)C1 (configuration not stated),i,i,i,i,i
